Reference: PubChem BioAssay AID1159580 (chemical genetic matrix, 2015)
Where “and” joins values, the source holds several entries; their conditions need not be identical. Equal values may be shown once. Among all 5,500 compounds or so, about 2,000 (36%) were called active. Not shown: some 18% with an inconclusive outcome. No stated cut-off is given here; in the data, active means normalized growth mostly below about 0.91 (no sharp cut-off); inconclusive means no clear call, values can overlap the other calls; inactive means mostly above about 0.92. The list shows a part of the results.

Experiment: chemical genetic growth profiling, strain panel (AID 1159580);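 further: tested at 20 µM; growth read once vehicle control cultures reached saturation at 30 °C; 1 = growth at the plate median or of vehicle wells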
Conditions: S. cerevisiae deletion strains, growth OD

Measured: normalized growth

CN(C)CCC=C1c2ccccc2CCc2ccccc21
active: locus YAL021C, strain ccr4, stronger effect = lower value 0.896 | locus YAL026C, strain drs2, stronger effect = lower value 0.894 | locus YDR137W, strain rgp1, stronger effect = lower value 1.19 [resistant] | locus YER015W, strain faa2, stronger effect = lower value 0.913 | locus YHR027C, strain rpn1, stronger effect = lower value 0.864
inactive: locus YAL013W, strain DEP1, stronger effect = lower value 0.992 | locus YAL030W, strain snc1, stronger effect = lower value 0.995 | locus YAL040C, strain CLN3, stronger effect = lower value 1 | locus YBL061C, strain skt5, stronger effect = lower value 0.991 | locus YBR009C, strain hhf1, stronger effect = lower value 0.913 | locus YBR021W, strain FUR4, stronger effect = lower value 1 | locus YBR023C, strain chs3, stronger effect = lower value 0.975 | locus YBR171W, strain sec66, stronger effect = lower value 0.969 | locus YBR229C, strain ROT2, stronger effect = lower value 1 | locus YBR231C, strain swc5, stronger effect = lower value 1 | locus YBR279W, strain paf1, stronger effect = lower value 0.958 | locus YCL011C, strain gbp2, stronger effect = lower value 0.946 | locus YCL016C, strain dcc1, stronger effect = lower value 0.958 | locus YCL029C, strain bik1, stronger effect = lower value 1 | locus YCL061C, strain MRC1, stronger effect = lower value 0.993 | locus YCL069W, strain vba3, stronger effect = lower value 0.987 | locus YCR088W, strain abp1, stronger effect = lower value 0.953 | locus YDL005C, strain med2, stronger effect = lower value 0.993 | locus YDL035C, strain GPR1, stronger effect = lower value 1.02 | locus YDL040C, strain nat1, stronger effect = lower value 0.989 | locus YDL074C, strain BRE1, stronger effect = lower value 0.999 | locus YDL101C, strain DUN1, stronger effect = lower value 1.01 | locus YDL134C, strain PPH21, stronger effect = lower value 0.998 | locus YDL185W, strain tfp1, stronger effect = lower value 1 | locus YDL192W, strain arf1, stronger effect = lower value 0.996 | locus YDR001C, strain nth1, stronger effect = lower value 0.963 | locus YDR069C, strain doa4, stronger effect = lower value 0.955 | locus YDR101C, strain arx1, stronger effect = lower value 0.995 | locus YDR159W, strain sac3, stronger effect = lower value 0.962 | locus YDR162C, strain NBP2, stronger effect = lower value 1.02 | locus YDR195W, strain ref2 1.07 | locus YDR297W, strain sur2, stronger effect = lower value 0.975 | locus YDR318W, strain mcm21, stronger effect = lower value 1 | locus YDR334W, strain swr1, stronger effect = lower value 0.98 | locus YDR335W, strain msn5, stronger effect = lower value 0.973 | locus YDR363W, strain ESC2, stronger effect = lower value 1 | locus YDR388W, stronger effect = lower value 1 | locus YDR392W, strain spt3, stronger effect = lower value 0.922 | locus YDR502C, strain sam2, stronger effect = lower value 0.992 | locus YEL003W, strain gim4, stronger effect = lower value 0.978 | locus YEL037C, strain rad23, stronger effect = lower value 0.984 | locus YEL061C, strain CIN8 (second series), stronger effect = lower value 0.988 | locus YEL061C, strain CIN8, stronger effect = lower value 1.01 | locus YER002W, strain NOP16, stronger effect = lower value 1.01 | locus YER016W, strain bim1, stronger effect = lower value 0.951 | locus YER110C, stronger effect = lower value 1 | locus YER111C, strain swi4, stronger effect = lower value 0.97 | locus YER155C, strain BEM2 (second series), stronger effect = lower value 1 | locus YER155C, strain BEM2, stronger effect = lower value 1 | locus YER167W, strain BCK2, stronger effect = lower value 1.01 | locus YFR010W, strain ubp6, stronger effect = lower value 0.94 | locus YGL078C, strain dbp3, stronger effect = lower value 0.986 | locus YGL086W, strain mad1, stronger effect = lower value 1 | locus YGL167C, strain pmr1, stronger effect = lower value 0.995 | locus YGL173C, strain kem1, stronger effect = lower value 0.966 | locus YGL227W, strain vid30, stronger effect = lower value 0.994 | locus YGL240W, strain doc1, stronger effect = lower value 0.999 | locus YGL248W, strain PDE1, stronger effect = lower value 1.01 | locus YGL253W, strain hxk2, stronger effect = lower value 0.953 | locus YGR078C, strain PAC10, stronger effect = lower value 1 | locus YGR135W, strain pre9, stronger effect = lower value 0.994 | locus YGR229C, strain SMI1, stronger effect = lower value 0.975 | locus YGR252W, strain gcn5, stronger effect = lower value 0.944 | locus YHR013C, strain ard1, stronger effect = lower value 0.875 | locus YHR030C, strain SLT2, stronger effect = lower value 1.01 and 1.08 | locus YHR079C, strain IRE1 (second series), stronger effect = lower value 0.994 | locus YHR079C, strain IRE1, stronger effect = lower value 1.05 | locus YHR094C, strain hxt1, stronger effect = lower value 0.992 | locus YHR129C, strain ARP1, stronger effect = lower value 1.01 | locus YHR142W, strain chs7, stronger effect = lower value 0.919 | locus YHR200W, strain rpn10, stronger effect = lower value 0.995 | locus YIL066C, strain RNR3, stronger effect = lower value 1.02 | locus YIL073C, strain SPO22, stronger effect = lower value 1.05 | locus YIL125W, strain kgd1, stronger effect = lower value 0.997 | locus YIR030C, strain dcg1, stronger effect = lower value 0.992 | locus YJL092W, strain hpr5, stronger effect = lower value 0.979 | locus YJL095W, strain BCK1 (second series), stronger effect = lower value 0.978 | locus YJL095W, strain BCK1, stronger effect = lower value 1.01 and 1.05 | locus YJL115W, strain asf1, stronger effect = lower value 0.974 | locus YJL129C, strain trk1, stronger effect = lower value 1.01 | locus YJL134W, strain LCB3, stronger effect = lower value 1.01 | locus YJL154C, strain vps35, stronger effect = lower value 0.975 | locus YJL164C, strain tpk1, stronger effect = lower value 0.974 | locus YJL166W, strain qcr8, stronger effect = lower value 0.988 | locus YJL168C, strain set2, stronger effect = lower value 1.01 | locus YJL187C, strain SWE1 (second series), stronger effect = lower value 1.01 | locus YJL187C, strain SWE1, stronger effect = lower value 0.985 | locus YJR043C, strain POL32, stronger effect = lower value 1.01
